For 40 compounds, Potency results are on record in PubChem BioAssay AID2782 (National Center for Advancing Translational Sciences (NCATS), 2010).

Records with an inconclusive call do not appear. Entries that show only a call come without a potency. The source made the active and inactive calls. The call rests on the fitted dose curve; in most records, active means well fitted inhibition curve with a large enough effect in the polarisation, with a control signal flat (not every such curve was filed as active); inconclusive means small, poorly fitted or top-dose-only effect, or effect the other way, or a change in a side signal; inactive means no such curve, though single readings can be large or run the other way; the % refers to the polarisation.
Potency means the concentration at half of the fitted maximal effect.

The nature of this assay: Confirmation of Inhibitors Targeting the Menin-MLL Interaction in MLL Related Leukemias: Competition With Texas Red Labeled MLL-derived Mutant Peptide. To be noted: fluorescence polarization, Texas Red MLL peptide displacement; series mostly up to 94.6 µM. From the text:
qHTS Assay for Inhibitors Targeting the Menin-MLL Interaction in MLL Related Leukemias
NIH Chemical Genomics Center [NCGC]
NIH Molecular Libraries Probe Centers Network [MLPCN]
Assay Submitter (PI): Jolanta Grembecka, Tomasz Cierpicki, University of Virginia
Translocations of the MLL (Mixed Lineage Leukemia) gene are frequently found in human leukemias affecting both children and adults. Fusion of MLL to one of more than 60 genes results in generation of oncogenic proteins upregulating Hox genes, which are vital to blood cell development. Patients harboring fusion of the MLL gene suffer from aggressive leukemias and respond poorly to available therapies. All of the oncogenic fusion proteins have a preserved N-terminal fragment of MLL that has been identified to interact with menin. It has been recently discovered that association with menin is critical to the leukemogenic activity of the MLL fusion oncoproteins. Selective targeting of the menin-MLL interaction could provide an attractive therapeutic approach to develop novel drugs for MLL-related leukemias. Small molecules blocking the menin-MLL interaction should reverse the oncogenic potential of MLL fusion proteins.
We have developed and optimized a fluorescence polarization-based assay for the identification of Menin-MLL inhibitors. The assay was run employing two different MLL-derived peptides. The present assay uses a 12 amino acid peptide labeled with fluorescein at its N-terminus. This peptide consists of the menin high affinity binding motif from MLL and is potently bound by menin. Another peptide with a mutated sequence, labeled with Texas Red, was used in parallel as a less stringent screen for inhibitors.
The present assay was run to confirm the activity of hits from the primary screen using the peptide with a mutated sequence, labeled with Texas Red.
The Menin protein, the MLL-wild type (w.t.) derived peptide (N-terminal 12 amino acids), the MLL-derived peptide labeled with Texas Red and the MLL-w.t. peptide labeled with Fluorescein were kindly supplied by laboratory of Dr. Jolanta Grembecka, University of Virginia. All protein and peptide solutions were stored in single use aliquots at -80C. The Eu3+ Cyrptate-conjugated mouse monoclonal antibody anti-6 Histidine (Eu3+-AB) and the Streptavidin-XL665 conjugate (XL665) were purchased from Cisbio International (Bedford, MA). All antibody and XL665 conjugate solution stocks were stored in single use aliquots at -20C. The Buffer components for all assays were purchased from Sigma-Aldrich (St. Louis, MO) and Invitrogen (Carlsbad, CA).
1. FP reaction buffer: 50 mM Tris-HCl pH 7.5, 50 mM NaCl, 1mM DTT.
Before use, 0.05% BSA is added.
2. Menin protein, MLL-w.t. labeled with fluorescein, MLL-mutant peptide labeled with texas red.
Stored in singe use aliquots at -80C.
3. MLL-w.t. unlabeled peptide as positive control: 10 uM final in FP buffer.
1. Prepare Menin at 200 nM, MLL-w.t.-fluorescein at 25 nM, and MLL-mutant-texas red at 50 nM mixture in FP buffer.
2. Prepare Menin at 200 nM, MLL-w.t.-fluorescein at 25 nM, MLL-mutant-texas red at 50 nM, and 10 uM MLL-w.t. unlabeled mixture in FP buffer.
3. Prepare MLL-w.t.-fluorescein at 25 nM and MLL-mutant-texas red at 50 nM mixture in FP buffer.
3. Dispense 4 ul per well of reagent in step 1 in columns 2, 4 - 48 in a black 1536 well plate, dispense 4 ul per well of reagents from steps 2 and 3 in columns 1 and 3 respectively. Incubate plate at ambient for 15 minutes.
4. Transfer 23 nl per well of compound to plate and incubate at ambient for 1 hr.
5. Read fluorescence polarization for each label using the PerkinElmer Envision.
Envision protocol for fluorescein: FITC FP Dual Enh Mirror, Excitation filter 480, Emission filter (1) P-pol 535, Emission filter (2) S-pol 535
Envision protocol for texas red: FP Dual Enh Mirror, Excitation filter 555, Emission filter (1) P-pol 632, Emission filter (2) S-pol 632
For `CN(C)/C=C(/C(=O)c1ccc(Cl)cc1)S(=O)(=O)c1ccc(Cl)cc1`, the Potency entry was “inactive”.
The same measure for `O=C1NC(=S)N/C1=C/c1ccc2ccccc2c1`: “inactive”.
The figure for `O=C(CSc1nnc(-c2c[nH]c3ccccc23)o1)c1ccc(-c2ccccc2)cc1` is 35.5 µM (active); for `CC(=O)NC1C(=O)N(CCN2CCOCC2)c2ccc(C)cc21` (stereo not given) it is 71 µM (active).
As for `CC(C)Cc1cc(C(=O)NCCCN2CCOCC2)no1`, the Potency result is “inactive”.
The same measure for `O=C(N1CCOCC1)N1CCN(S(=O)(=O)c2ccc(Cl)cc2)CC1`: “inactive”; for `Cn1c(=O)[nH]c(=O)c2c1nc(Br)n2CCSc1nc2ccccc2o1`: “inactive”.
In the case of `Cc1ccc(NC(=O)C(C)N2C(=O)c3ccccc3C2=O)c(C)c1` (stereo not given), the Potency result is “inactive”.
The entry for `CCOc1ccc(NC(=O)c2cccc(OC(=S)N3CCC(C)CC3)c2)cc1` is “inactive”.
The same measure for `Cc1cc2c(c(=O)n1Cc1ccccc1)C1O[C@](c3ccsc3)(Cc3cc(C#N)ccc31)O2`: “inactive”.
The same measure for `O=C(NC(=S)Nc1nc(-c2ccc(Br)cc2)cs1)c1cccnc1`: “inactive”; for `N=c1oc2ccccc2cc1-c1nc(-c2ccc(Cl)cc2)cs1`: “inactive”; for `CCOC(=O)c1cnc2ccc(OCC)cc2c1N1CCN(C)CC1`: 31.7 µM (active).
As to `O=C(Nc1ccc2c(c1)OCO2)c1ccccc1`, the Potency result is “inactive”.
Consider `CCCCCC1CCC(C(=O)NCCN2CCOCC2)CC1` (stereo not given), for which the Potency result was “inactive”.
The entry for `CN1CCN(CC(=O)Nc2ccc(S(=O)(=O)N(C)C)cc2)CC1` is “inactive”.
The same measure for `CCc1cc2c(N3CCN(C(=O)c4ccco4)CC3)ncnc2s1`: 35.5 µM (active); for `O=C(Nc1ccc(F)c(Cl)c1)c1cc(-c2ccco2)on1`: 31.7 µM (active); for `O=C(Cn1nc(-c2ccccc2)ccc1=O)N1CCCCC1`: “inactive”.
The same measure for `CN(C)CCCOc1ccc2c(c1)Sc1ccccc1CC2=O`: 141 µM (active).
On to `CCOC(=O)N1CCN(C(=O)c2oc3ccc(S(=O)(=O)N(CC)CC)cc3c2C)CC1`, for which the Potency result is “inactive”.
The entry for `O=C(CC(=O)c1ccccc1)Nc1cc(C(F)(F)F)ccc1Cl` is “inactive”.
The same measure for `CCCNC(=O)c1ccc2c(=O)c(O)c(C)[nH]c2c1`: “inactive”; for `CN1CCN(CC(=O)c2ccccc2F)CC1`: “inactive”; for `N#Cc1ccc(Cl)cc1NC(=O)CNCc1cccs1`: “inactive”.
The figure for `O=C(C[N+]12CC[N+](CC(=O)c3ccc(F)cc3)(CC1)CC2)c1ccc(F)cc1` is 35.5 µM (active); for `CCN1CCN(CC(=O)Nc2ccc(C(C)=O)cc2)CC1` it is “inactive”.
In the case of `COc1ccc(Cn2nnnc2C(c2ccc3ncccc3c2)N2CCN(C3CCCCC3)CC2)cc1` (stereo not given), the Potency is 89.1 µM (active).
Turning to `O=C(NNCS(=O)(=O)O)c1ccncc1`, the Potency result was “inactive”.
The entry for `COc1ccc(C)cc1N(C(=O)c1snc(C(N)=O)c1N)C(C(=O)NC1CCCC1)c1ccc(F)cc1` (stereo not given) is “inactive”.
The same measure for `CCOC(=O)N1CCN(CCC(=O)c2ccc(Br)cc2)CC1`: “inactive”; for `CCCN(CCC)CCCNC(=O)c1cc2c(=O)[nH]c3ccccc3c2s1`: “inactive”.
The figure for `CCCC(c1nnnn1Cc1ccco1)N1CCN(C2CCCC2)CC1` (stereo not given) is 79.4 µM (active); for `O=c1cc(O)c2ccccc2n1Cc1ccccc1F` it is “inactive”; for `Cc1ccc(S(=O)(=O)c2cc(OC(=O)c3ccco3)ccc2OC(=O)c2ccco2)cc1` it is “inactive”.
Regarding `COc1cc(NC(=O)c2cccnc2)c(OC)cc1NC(=O)c1ccc(Br)cc1`, the Potency entry is “inactive”.
The same measure for `CCc1ccc(CNC(=O)CCS(=O)(=O)Cc2ccccc2F)cc1`: “inactive”; for `NC(=O)c1ccc(NC(=O)c2cncn2-c2ccccc2)cc1`: “inactive”.
The figure for `Cc1cc2c(N)cccc2nn1` is 141 µM (active).
The entry for `OC(c1ccccn1)(c1ccccn1)c1ccccn1` is “inactive”.
